# Source: PubChem
# An excerpt weighted towards active compounds, which were near 2.8% of everything screened.
# IP6K1 inhibitor: IP6K1 kinase inhibition. IP6K1 kinase, ADP-Glo luminescence, 2 h; hits give low values. activity change, % (series mostly up to about 58 µM). 140,000 tested, 0.81% active. AID 1645851; in the data active = activity change below about -25%; note: % is set by controls: 0 for no effect and ±100 for the full control effect
# Target sequence (Q92551 whole entry, looked up): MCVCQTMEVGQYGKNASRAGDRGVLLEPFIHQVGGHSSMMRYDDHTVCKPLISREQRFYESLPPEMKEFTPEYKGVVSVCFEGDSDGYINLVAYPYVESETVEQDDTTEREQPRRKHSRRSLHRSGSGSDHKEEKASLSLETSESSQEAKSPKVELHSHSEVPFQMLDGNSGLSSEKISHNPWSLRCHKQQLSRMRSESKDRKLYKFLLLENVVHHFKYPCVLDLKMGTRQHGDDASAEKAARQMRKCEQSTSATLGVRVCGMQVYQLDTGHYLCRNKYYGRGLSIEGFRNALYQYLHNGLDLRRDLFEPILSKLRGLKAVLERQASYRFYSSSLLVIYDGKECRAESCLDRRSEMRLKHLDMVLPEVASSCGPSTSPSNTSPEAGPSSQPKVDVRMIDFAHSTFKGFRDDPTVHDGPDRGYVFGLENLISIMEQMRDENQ
#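 ADP-Glo luminescence measures ADP made by human IP6K1 during a 2 h RT reaction with ATP/IP6 (mix at 1.3 mM/130 uM); top library doses 57.5 and 19.1 uM final.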
# KDM5B inh: inhibitors of human KDM5B histone demethylase; 220,000 tested, 2.6% active; KDM5B demethylase, FDH-coupled NADH fluorescence (FDH is formaldehyde dehydrogenase); Q9UGL1; Potency, µM (highest dose often 57.7 µM), usual class: inhibitors; active = well fitted inhibition curve with a large enough effect; inconclusive = small, poorly fitted or top-dose-only effect; inactive = no such curve, though single readings can be large or run the other way; note: potency is the fitted concentration of half-maximal effect; 0% is about no effect; nearly all actives have a fitted effect of over 70% in size
#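 KDM5BΔAP (200 nM final) in 50 mM HEPES pH 7.5, 0.01% Tween-20 was preincubated 10 min at RT with compound over a concentration range. Substrate mix (H3K4me3 12.5 µM, α-KG 25 µM, Fe²⁺, ascorbate, NAD⁺, FDH) was added, and NADH fluorescence change over 30 min gave dose-response curves.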
# Starred values were filed as active, the others as inactive; i = inactive; ? = inconclusive; nt = no result shown.
SMILES,IP6K1 inhibitor,KDM5B inh
Cc1nn2c(c1-c1ccccc1Oc1ccccc1)N(Cc1cccc(C#N)c1)CCC2,4,25µM*
O=C(NCc1nnc2ccc(-c3ccc(F)cc3)nn12)c1ccc(Cl)s1,5,28µM*
CC1=CC2=C(C)C(=O)C(C)(O)C(O)C2CO1 (stereo not drawn),0,nt
CN(C)c1cccc(C(=O)NC2CCN(c3cnn(C)c(=O)c3)CC2)c1,16,25µM*
C=CCNC(=O)N1CC[C@@H](CC(=O)O)[C@@H](CC2=NCCc3cc(OC)ccc32)C1,11,35µM*
O=C(NC1CCCC1)N1CCCC(C(=O)N2CCC(N3Cc4ccccc4C3=O)CC2)C1 (stereo not drawn),8,nt
COC(=O)c1ccc([C@H]2Nc3ccc(S(=O)(=O)Nc4ccc(C)cc4)cc3[C@H]3C=CC[C@H]32)cc1,-12,?
Cc1cc(C)c([S+](=O)([O-])c2nnn3c2nc(N2CCC(F)CC2)c2ccccc23)c(C)c1,8,79µM*
COCCNC(=O)c1cc(-c2ccc(Cl)cc2Cl)nc2c1cnn2C,3,?
Cc1ccc(C(=O)N2CCC3(CC2)CC(N(Cc2ccc(F)cc2)C2CC2)CCO3)cc1 (stereo not drawn),-16,i
COc1ccc(NC(=O)Nc2ccc(C)n(CC(=O)O)c2=O)cc1,-5,i
CSc1ccc(/C=C/c2nc3ccccc3n2S(=O)(=O)c2cccc(Cl)c2)cc1,-41*,?
CC1(CCCCN2CCOCC2)COc2ccc(C(=O)NCc3ccccc3)cc2N1 (stereo not drawn),-2,40µM*
Cc1ccccc1OCC(=O)N1CCc2c(nc3cc(-c4ccccc4Cl)[nH]n3c2=O)C1,28,i
CN(C)C(=O)NC1CCN(c2nc3ncccc3o2)C1 (stereo not drawn),12,nt
O=C(O)Cn1ccc2cc(OCCc3cccc(-c4ccc(F)cc4)c3)cnc21,-9,40µM*
CCCN(C)C(=O)CCc1ccnc(N2CCOCC2)c1,-1,25µM*
O=C(O)Cn1ccc2cc(OCCc3cccc(-c4cccc(F)c4)c3)cnc21,-1,40µM*
Cn1ncc2c(C(=O)NC3CCC3)cc(-c3ccc(F)cc3)nc21,-3,nt
Cc1ccc(C2Cn3nnc(C(=O)N4CCC(C(=O)NC5CC5)CC4)c3CO2)cc1 (stereo not drawn),0,i
Cn1c(CN2CCOCC2)nnc1C1CCCN(c2ccc(C#N)cn2)C1 (stereo not drawn),0,i
CC#CCn1cc2c3c(cccc31)[C@H](CC(C)C)N[C@H](C(=O)N1CCN(C)CC1)C2,-2,?
Cc1cn2nc(C(=O)N3CCC(NC(=O)Cc4ccsc4)CC3)cc2c(=O)[nH]1,8,?
COc1ccc(Cn2nnc(C(=O)Nc3ccc(F)c(F)c3)c2N)cc1Br,nt,i
COc1ccc(Cl)cc1C(=O)N1CCC(c2n[nH]c(=O)n2-c2ccccc2)CC1,-19,i
SMILES,IP6K1 inhibitor,KDM5B inh
CC(=O)c1ccc(NC(=O)CC2C(=O)NCCN2C(=O)CN2CCN(CCO)CC2)cc1 (stereo not drawn),nt,i
CCc1nc2nc(C)c(NS(=O)(=O)c3ccc(F)cc3)c(=O)n2[nH]1,nt,i
O=C(Nc1ccc(-c2nnc3n2CCCC3)cc1)C1CCC1,-1,i
CCc1noc(-c2cccn3c(CNC(=O)Cc4c[nH]c5ccccc45)nnc23)n1,13,?
O=C(CNC(=O)c1ccc(Cl)cc1Cl)NCc1cnn(-c2ccccc2)c1,nt,i
O=S(=O)(c1ccc(-c2cnc(C3CC3)o2)cc1)N1CCN(c2ccc(F)cc2)CC1,8,i
CCc1ccccc1S(=O)(=O)N1CCN(C2CCN(CCC(C)C)C2=O)CC1 (stereo not drawn),16,i
C=CCNC(=O)C[C@@H]1CCN(S(=O)(=O)c2ccccc2)C[C@@H]1CC,-8,i
O=C(Nc1cccc2cccnc12)N1CCCCCC1,nt,i
CN(Cc1ccccc1)C(=O)c1cc(-c2cccnc2)nc2ccccc12,nt,i
CCOc1ccc(S(=O)(=O)Nc2ccc3c(c2)CCCN3S(=O)(=O)c2ccc(C)cc2)cc1,-8,i
c1ccc(CCc2nc3nccc(-c4ccncc4)n3n2)cc1,-9,i
Cc1ccc(C#N)c(N2CC[C@@H](c3ccc4c(c3)OCO4)[C@H](O)C2)n1,6,28µM*
O=c1cc(Cn2nnc(-c3ccccc3)n2)nc2sccn12,nt,i
O=C(c1cccc2[nH]ccc12)N1C[C@@H](CO)[C@H](c2nc(C3CC3)no2)C1,-5,22µM*
CN(C(=O)CSc1cn(CC(=O)N2CCCCC2)c2ccccc12)c1ccccc1,0,i
COCCNC(=O)c1c(C)noc1-c1cc(OC)c(OC)c(OC)c1,5,28µM*
Fc1ccccc1CN1CCCC2(CCN(c3cnccn3)C2)C1 (stereo not drawn),1,32µM*
